PubChem BioAssay AID431 (Sanford-Burnham Center for Chemical Genomics, 2006)
The campaign covered roughly 63,000 compounds. About 1,100 (1.7%) were called active. Shown is part of a subset that was picked to be rich in actives. Entries with a potency or affinity are not part of this list. Values without a mark were called inactive.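 Rule for the calls: active = compounds whose percent cytotoxicity in the single-dose primary screen, scaled between solvent and toxic-drug controls, exceeds 50; inactive = the rest.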

Assay: viability loss of HPDE-C7K cells – cell-based, fluorescence, HTS, primary screen (AID 431);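 note: 0% = DMSO solvent wells and 100% = doxorubicin-treated wells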
Conditions: HPDE-C7K KRASV12 cells, Alamar Blue viability, 48 h; at 10 µM; active compounds read high

SMILES | cytotoxicity
Nc1c(C(=O)NCC2CCCO2)c2nc3ccccc3nc2n1-c1ccccc1 (configuration not stated) | 10.6%
CCOc1cc(C(=O)O)cc(Cl)c1OCC#N | -16.2%
CCN(Cc1ccccc1)Cc1c(F)cccc1F | -14.3%
COc1ccc(O)c(-c2cc(-c3cccs3)[nH]n2)c1 | 34.1%
CCOC(=O)c1ccc2nc(NC(=O)C(C)C)sc2c1 | 6.2%
Cc1ccc(C)c(S(=O)(=O)C(C#N)c2nc3ccccc3nc2N2CCCC2)c1 (configuration not stated) | 14.7%
CCCSc1nnc(NC(=O)c2sc3nc(-c4cccs4)ccc3c2N)s1 | 22.7%
CCC(C)(C)n1nnnc1C(c1ccc(C)cc1)N1CCN(Cc2cccnc2)CC1 (configuration not stated) | -32%
C=CCNc1nc(-c2cccc(OC)c2O)nc2ccccc12 | -8.3%
COc1cccc(CNC(=O)C2CCN(C(=O)N(C)C)CC2)c1 | -6.1%
N#Cc1nc(-c2ccco2)oc1NCc1ccc(F)cc1 | 10.2%
Cn1c(=O)c2cc(S(=O)(=O)N3CCN(c4cccc(C(F)(F)F)c4)CC3)ccc2n(C)c1=O | -3.4%
O=C(Nc1ccc(N2CCN(c3ccc(O)cc3)CC2)cc1)Oc1ccccc1 | 65.7% (active)
CCN(CC)C(=O)CSC1=C(C#N)C(c2ccco2)C(C(=O)OCCOC)=C(C)N1 (configuration not stated) | -15.8%
COc1ccc(OCC(O)Cn2c(=N)n(Cc3ccccc3)c3ccccc32)cc1 (configuration not stated) | 22.1%
Cc1cc(Nc2cccc(C)c2C)n2nc(C)nc2n1 | 9%
Oc1ccc(Nc2nc(N3CCCC3)c3ccccc3n2)cc1 | 94.4% (active)
Cc1oc(-c2cccc(Cl)c2)nc1CN1CCC(C(=O)NCC2CCCO2)CC1 (configuration not stated) | 21.4%
CCCS(=O)(=O)N1CCCC(C(=O)NCc2ccc3c(c2)OCO3)C1 (configuration not stated) | -6.2%
Nc1nc(NC(=O)c2ccco2)nn1-c1ccccc1 | 4.5%
COC(=O)c1ccc(-c2nc3ccccc3o2)cc1 | -20.7%
CCOC(=O)c1[nH]c2ccc(F)cc2c1NC(=O)CN1CCN(C/C=C/c2ccccc2)CC1 | 65% (active)
Cc1cccc(NC(=O)CSc2n[nH]c(-c3ccncc3)n2)c1 | -6.1%
COc1ccc2c(C)nc(Nc3nc(C)cc(=O)[nH]3)nc2c1 | 87.3% (active)
COc1ccc(CCNC(=O)CSc2nc(N)c3c(C)c(C)oc3n2)cc1OC | 4.3%
CCc1ccc(NC(=O)CSC2=C(C#N)C(c3ccco3)C3=C(CCCC3=O)N2)cc1 (configuration not stated) | 8.2%
COc1ccc(C2C3=C(CC(c4ccco4)CC3=O)Nc3ccccc3N2C(C)=O)cc1 (configuration not stated) | -5.9%
